From the supplement of paper PMC9023506 come the findings set out here.

Where a name gives a salt, the structure may show the parent alone.

The subject of this test is Danio rerio larvae (5 dpf). As to the kind of experiment: startle response to 20-s acoustic pulses, difference vs DMSO (percentage points (treated minus DMSO)); higher = more of the behaviour than the DMSO vehicle control. The following applies: 10 µM; exposure time: 3 h pre-incubation + 3 h imaging. How it is done:
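5-dpf wild-type zebrafish larvae were imaged in 96-well plates. They were treated with 190 Tocris FDA-approved drugs at 10 µM (1 µl/ml DMSO) for 3 h before and 3 h during imaging at 28.5 °C, 48 larvae per drug. Automated image analysis gave % time moving and optomotor responses. Values are drug group mean minus DMSO vehicle mean (n=844), in percentage points, for 10 behaviours.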
Turning to `CC(C)CN(C[C@@H](O)[C@H](Cc1ccccc1)NC(=O)O[C@H]1CO[C@H]2OCC[C@H]21)S(=O)(=O)c1ccc(N)cc1` [Darunavir], the “startle response to 20-s acoustic pulses” value was -1.98.

For `Nc1nc(F)nc2c1ncn2[C@@H]1O[C@H](CO)[C@@H](O)[C@@H]1O` [Fludarabine], the “startle response to 20-s acoustic pulses” value came to 3.23.

For `COc1ccc(Cl)cc1C(=O)NCCc1ccc(S(=O)(=O)NC(=O)NC2CCCCC2)cc1` [Glibenclamide], the “startle response to 20-s acoustic pulses” value came to 6.49.

Turning to `COc1cc2ncnc(Nc3ccc(F)c(Cl)c3)c2cc1OCCCN1CCOCC1` [Iressa], the “startle response to 20-s acoustic pulses” value is -2.19.

With `C#CCN[C@@H]1CCc2ccccc21` [Rasagiline mesylate], the “startle response to 20-s acoustic pulses” value was determined as 2.17.

As to `CCOC(=O)C1=C(COCCN)NC(C)=C(C(=O)OC)C1c1ccccc1Cl` (stereo not given) [Amlodipine besylate], the “startle response to 20-s acoustic pulses” value is 0.195.

As to `COC(=O)C1=C(C)NC(C)=C(C(=O)OC(C)C)C1c1cccc2nonc12` (stereo not given) [Isradipine], the “startle response to 20-s acoustic pulses” value is -10.3.

Turning to `NC(=O)OCC(COC(N)=O)c1ccccc1` [Felbamate], the “startle response to 20-s acoustic pulses” value was 2.22.

In the case of `CN[C@H]1CC[C@@H](c2ccc(Cl)c(Cl)c2)c2ccccc21` [Sertraline hydrochloride], the “startle response to 20-s acoustic pulses” value amounted to 1.74.

For `Cn1cnc([N+](=O)[O-])c1Sc1ncnc2[nH]cnc12` [Azathioprine], the “startle response to 20-s acoustic pulses” value was -1.29.

For `COCCCOc1cc(C[C@@H](C[C@H](N)[C@@H](O)C[C@H](C(=O)NCC(C)(C)C(N)=O)C(C)C)C(C)C)ccc1OC` [Aliskiren hemifumarate], the “startle response to 20-s acoustic pulses” value is -0.0432.

With `CC1(C)O[C@@H]2[C@@H](CO[C@@]3(COS(N)(=O)=O)OC(C)(C)O[C@@H]23)O1` [Topiramate], the “startle response to 20-s acoustic pulses” value amounted to 0.811.

Consider `CC(=O)Oc1ccccc1C(=O)O` [Aspirin], for which the “startle response to 20-s acoustic pulses” value was -4.27.

Turning to `CC(c1cc2ccccc2s1)N(O)C(N)=O` (stereo not given) [Zileuton], the “startle response to 20-s acoustic pulses” value was -2.9.

With `COc1ccccc1Oc1c(NS(=O)(=O)c2ccc(C(C)(C)C)cc2)nc(-c2ncccn2)nc1OCCO` [Bosentan], the “startle response to 20-s acoustic pulses” value was 6.71.

Turning to `Cc1ccsc1C(=CCCN1CCC[C@@H](C(=O)O)C1)c1sccc1C` [Tiagabine hydrochloride], the “startle response to 20-s acoustic pulses” value was determined as 5.98.

On to `CC(C)Nc1cccnc1N1CCN(C(=O)c2cc3cc(NS(C)(=O)=O)ccc3[nH]2)CC1` [Delavirdine mesylate], for which the “startle response to 20-s acoustic pulses” value was -4.51.

As to `CCc1c2c(nc3ccc(OC(=O)N4CCC(N5CCCCC5)CC4)cc13)-c1cc3c(c(=O)n1C2)COC(=O)[C@]3(O)CC`, the “startle response to 20-s acoustic pulses” value amounted to 1.92.

Regarding `CN/C(=N\CCSCc1nc[nH]c1C)NC#N` [Cimetidine], the “startle response to 20-s acoustic pulses” value was 7.14.

As for `NC(=O)c1ncn([C@@H]2O[C@H](CO)[C@@H](O)[C@H]2O)n1` [Ribavirin], the “startle response to 20-s acoustic pulses” value was 1.75.

Regarding `OCCN(CCO)c1nc(N2CCCCC2)c2nc(N(CCO)CCO)nc(N3CCCCC3)c2n1` [Dipyridamole], the “startle response to 20-s acoustic pulses” value stood at 6.96.

`CC(=O)Oc1cc2c(s1)CCN(C(C(=O)C1CC1)c1ccccc1F)C2` (stereo not given) [Prasugrel]: the “startle response to 20-s acoustic pulses” value was -10.9.

As to `CCOc1nc2cccc(C(=O)O)c2n1Cc1ccc(-c2ccccc2-c2nnn[nH]2)cc1` [Candesartan], the “startle response to 20-s acoustic pulses” value came out at 10.6.

Consider `CC1CNc2c(cccc2S(=O)(=O)N[C@@H](CCCNC(=N)N)C(=O)N2CC[C@@H](C)C[C@@H]2C(=O)O)C1` (stereo not given in full) [Argatroban], for which the “startle response to 20-s acoustic pulses” value is 2.94.

As for `CN(CCOc1ccc(NS(C)(=O)=O)cc1)CCc1ccc(NS(C)(=O)=O)cc1` [Dofetilide], the “startle response to 20-s acoustic pulses” value was found to be 0.873.

On to `CC(C)C(=O)OCC(=O)[C@@]12O[C@H](C3CCCCC3)O[C@@H]1C[C@H]1[C@@H]3CCC4=CC(=O)C=C[C@]4(C)[C@H]3[C@@H](O)C[C@@]12C` [Ciclesonide], for which the “startle response to 20-s acoustic pulses” value was -4.94.

Turning to `CC(C)n1c(/C=C/C(O)CC(O)CC(=O)O)c(-c2ccc(F)cc2)c2ccccc21` (stereo not given) [Fluvastatin sodium], the “startle response to 20-s acoustic pulses” value was 1.71.

On to `CN1CC2c3ccccc3Oc3ccc(Cl)cc3C2C1` (stereo not given) [Asenapine maleate], for which the “startle response to 20-s acoustic pulses” value was -6.44.

Take `C[C@H]1C[C@@H]2[C@H]([C@@H](O)C[C@@]3(C)[C@H]2CC[C@]3(O)C(=O)CO)[C@@]2(C)C=CC(=O)C=C12` [Methylprednisolone]: the “startle response to 20-s acoustic pulses” value was -0.0848.

For `COc1cc(N)c(Cl)cc1C(=O)NC1CCN(CCCOc2ccc(F)cc2)CC1OC` (stereo not given) [Cisapride], the “startle response to 20-s acoustic pulses” value was -0.377.

For the compound `CC#C[C@]1(O)CC[C@H]2[C@@H]3CCC4=CC(=O)CCC4=C3[C@@H](c3ccc(N(C)C)cc3)C[C@@]21C` [Mifepristone], the “startle response to 20-s acoustic pulses” value was 0.769.

With `CN1CCN(CCCN2c3ccccc3Sc3ccc(Cl)cc32)CC1` [Prochlorperazine dimaleate], the “startle response to 20-s acoustic pulses” value was -7.34.

Turning to `O=C(O)c1cc(/N=N/c2ccc(S(=O)(=O)Nc3ccccn3)cc2)ccc1O` [Sulfasalazine], the “startle response to 20-s acoustic pulses” value is -1.02.

On to `CCCc1nn(C)c2c(=O)[nH]c(-c3cc(S(=O)(=O)N4CCN(C)CC4)ccc3OCC)nc12` [Sildenafil citrate], for which the “startle response to 20-s acoustic pulses” value turned out to be 0.54.

Consider `O=c1n(CCCN2CCN(c3cccc(Cl)c3)CC2)nc2ccccn12` [Trazodone hydrochloride], for which the “startle response to 20-s acoustic pulses” value came to 2.64.

Turning to `Cc1cccc(C)c1OCC(C)N` (stereo not given) [Mexiletine hydrochloride], the “startle response to 20-s acoustic pulses” value is 0.873.

Take `Cc1ccc(O)c([C@H](CCN(C(C)C)C(C)C)c2ccccc2)c1` [Tolterodine L-tartrate]: the “startle response to 20-s acoustic pulses” value was -5.76.

In the case of `CCOC(=O)[C@H](CCc1ccccc1)N[C@H]1CCc2ccccc2N(CC(=O)O)C1=O` [Benazepril hydrochloride], the “startle response to 20-s acoustic pulses” value is -1.74.

Take `CCOC(=O)C1=C(C)NC(C)=C(C(=O)OC)C1c1cccc(Cl)c1Cl` (stereo not given) [Felodipine]: the “startle response to 20-s acoustic pulses” value was determined as 9.85.

For the compound `Nc1nc2[nH]cc(CCc3ccc(C(=O)N[C@@H](CCC(=O)O)C(=O)O)cc3)c2c(=O)[nH]1` [Pemetrexed], the “startle response to 20-s acoustic pulses” value is -4.56.
